The text below walks through data of PubChem BioAssay.

The source made the active and inactive calls.

Experiment [1] in a line: small molecules captured by biotinylated probe aFSTL3 – biochemical, small-molecule microarray, fluorescence 635/667, stem cell growth factor project, primary screen (AID 1064).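 Further: measures binding of the biotinylated anti-FSTL3 antibody to printed compounds.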 The following applies: higher = more signal.
A short description of experiment [2]: binders from COS7 lysate, DM2A8 probe, primary screen, torsin A project, cell lysate, small-molecule microarray, fluorescence 635/667 (AID 1065). The following applies: higher = more signal, COS7 lysate expressing mutant human TOR1A.
The nature of experiment [3]: small molecules captured by biotinylated probe aFGF2 – biochemical, small-molecule microarray, fluorescence 635/667, stem cell growth factor project, primary screen (AID 1067).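 Further: measures binding of biotinylated aFGF2 protein to printed compounds on slides; z-score merges feature fluorescence and signal-to-noise across triplicate slides.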 As to conditions: higher = more signal.
Experiment [4] is described as follows: small molecules captured by biotinylated probe aFGF10 – biochemical, small-molecule microarray, fluorescence 635/667, stem cell growth factor project, primary screen (AID 1071).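 Further: score merges 667 nm spot intensity and signal to noise from triplicate slides.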 The following applies: higher = more signal.
The target of experiment [5] is Neurogenic locus notch homolog protein 2 (Homo sapiens) (UniProt Q04721). The experiment in a line: small molecules binding Notch2 protein – biochemical, small-molecule microarray, 635 nm fluorescence, stem cell growth factors, primary screen (AID 1073). The following applies: higher = more signal.
Experiment [6] concerns the target Pro-neuregulin-1, membrane-bound isoform (Homo sapiens) (UniProt Q02297). As to the kind of experiment: small molecules binding neuregulin-1 protein – biochemical, small-molecule microarray, fluorescence 635/667, psychiatric disease protein project, primary screen (AID 1075).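 Further: score combines 667 nm spot fluorescence with signal to noise.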 The following applies: NRG1 binding, 635 nm fluorescence, higher = more signal.
The test system of experiment [7] is Neuregulin-1 EGF-like domain. As to the kind of experiment: small molecules binding NRG1 EGF domain – biochemical, small-molecule microarray, 635 nm fluorescence, primary screen (AID 1081).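 Further: binding of the protein to compounds printed on small-molecule microarray slides.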 The following applies: higher = more signal.
Experiment [8] is described as follows: FRG1 expression reporter modulators in myotubes – cell-based, C2C12 myotubes, firefly/Renilla luciferase, luminescence, FRG1 inhibition for FSHD, primary screen (AID 1084). The following applies: FRG1 promoter luciferase, higher = more signal, called active from +8 up or from −8 down.
The nature of experiment [9]: small molecules captured by biotinylated probe aFST – biochemical, small-molecule microarray, fluorescence 635/667, stem cell growth factor project, primary screen (AID 1086).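 Further: score merges 667 nm fluorescence with signal-to-noise of each printed compound spot.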 As to conditions: higher = more signal.
The nature of experiment [10]: binders of probe aHhip on microarray, primary screen, stem cell growth factor project, biochemical, small-molecule microarray, fluorescence 635/667 (AID 1087).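 Further: score merges spot fluorescence at 667nm with spot signal to noise ratio.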 The following applies: higher = more signal.
The test system of experiment [11] is PRMT1 (protein arginine N-methyltransferase 1). The experiment in a line: small molecules binding arginine methyltransferase PRMT1 – biochemical, small-molecule microarray, 635 nm fluorescence, primary screen (AID 1088).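 Further: binding of Prmt1 protein to compounds spotted on small-molecule microarray slides.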 As to conditions: higher = more signal.
Experiment [12] in a line: growth effects on S. cerevisiae YJM789 – YJM789 clinical isolate, OD600, 24 h, basal, primary screen (AID 1089).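 Further: growth of clinical yeast isolate S. cerevisiae YJM 789 seeded 1000 cells per well; test concentration not given here.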 The following applies: higher = more signal, called active from +8 up or from −8 down.
Experiment [13] can be described thus: S. pombe growth modifiers, basal conditions – strain 972, OD600, 24 h, no modulator, primary screen (AID 1090).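 Further: basal condition with compound alone and no growth modifier present; test concentration not given here.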 The following applies: S. pombe 972 growth, higher = more signal, called active from +8 up or from −8 down.
Experiment [14] can be described thus: budding yeast growth modifiers under rapamycin – strain BY4716, OD600, 96 h, primary screen (AID 1091). Further: test concentration not given here. As to conditions: S. cerevisiae BY4716 + rapamycin, higher = more signal, called active from +8 up or from −8 down.
Experiment [15] deals with Torsin-1A-interacting protein 2 (Homo sapiens) (UniProt Q8NFQ8). The experiment in a line: small molecules binding lysate-expressed LULL1 – cell lysate, human LULL1 lysate, 635/667 nm fluorescence, primary screen (AID 1092).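 Further: probe is lysate of COS7 cells overexpressing human LULL1; score merges per-feature 667 nm fluorescence with signal-to-noise.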 The following applies: small-molecule microarray, hLULL1 lysate binding, 635 nm fluorescence; higher = more signal.
A short description of experiment [16]: optical density change of DRC41 E. coli – strain DRC41, OD650, 24 h, E. coli filamentation project, primary screen (AID 1093).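 Further: MC1000 strain lacking acrAB efflux and sulA so SOS filamentation is blocked; test concentration not given here.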 The following applies: E. coli DRC41 growth, higher = more signal, called active from +8 up or from −8 down.
The nature of experiment [17]: probe aLefty2 binding to arrayed compounds – biochemical, biotinylated probe, 635/667 nm fluorescence, primary screen (AID 1094).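 Further: score merges spot fluorescence near 667 nm with spot signal-to-noise ratio.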 The following applies: small-molecule microarray, higher = more signal.
Experiment [18] relates to Noggin (protein binding on small-molecule microarray). The experiment in a line: small molecules binding Noggin protein – biochemical, 635/667 nm fluorescence, primary screen (AID 1095).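 Further: score merges 667 nm feature fluorescence with signal to noise over triplicate slides.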 As to conditions: 635 nm fluorescence, higher = more signal.
For experiment [19], the target named is Neurogenic locus notch homolog protein 3 (Homo sapiens) (UniProt Q9UM47). The experiment in a line: small molecules binding NOTCH3 protein – biochemical, 635/667 nm fluorescence, primary screen (AID 1096). As to conditions: small-molecule microarray, 635 nm fluorescence, higher = more signal.
The nature of experiment [20]: probe aEGFR binding to arrayed compounds – biochemical, biotinylated probe, 635/667 nm fluorescence, primary screen (AID 1097).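 Further: probe is a biotinylated anti-EGFR antibody binding compounds printed on slides; score combines fluorescence near 667 nm and signal to noise of each spot.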 As to conditions: small-molecule microarray, higher = more signal.

Sequence of Neurogenic locus notch homolog protein 3 (Homo sapiens) (Q9UM47 whole entry, looked up): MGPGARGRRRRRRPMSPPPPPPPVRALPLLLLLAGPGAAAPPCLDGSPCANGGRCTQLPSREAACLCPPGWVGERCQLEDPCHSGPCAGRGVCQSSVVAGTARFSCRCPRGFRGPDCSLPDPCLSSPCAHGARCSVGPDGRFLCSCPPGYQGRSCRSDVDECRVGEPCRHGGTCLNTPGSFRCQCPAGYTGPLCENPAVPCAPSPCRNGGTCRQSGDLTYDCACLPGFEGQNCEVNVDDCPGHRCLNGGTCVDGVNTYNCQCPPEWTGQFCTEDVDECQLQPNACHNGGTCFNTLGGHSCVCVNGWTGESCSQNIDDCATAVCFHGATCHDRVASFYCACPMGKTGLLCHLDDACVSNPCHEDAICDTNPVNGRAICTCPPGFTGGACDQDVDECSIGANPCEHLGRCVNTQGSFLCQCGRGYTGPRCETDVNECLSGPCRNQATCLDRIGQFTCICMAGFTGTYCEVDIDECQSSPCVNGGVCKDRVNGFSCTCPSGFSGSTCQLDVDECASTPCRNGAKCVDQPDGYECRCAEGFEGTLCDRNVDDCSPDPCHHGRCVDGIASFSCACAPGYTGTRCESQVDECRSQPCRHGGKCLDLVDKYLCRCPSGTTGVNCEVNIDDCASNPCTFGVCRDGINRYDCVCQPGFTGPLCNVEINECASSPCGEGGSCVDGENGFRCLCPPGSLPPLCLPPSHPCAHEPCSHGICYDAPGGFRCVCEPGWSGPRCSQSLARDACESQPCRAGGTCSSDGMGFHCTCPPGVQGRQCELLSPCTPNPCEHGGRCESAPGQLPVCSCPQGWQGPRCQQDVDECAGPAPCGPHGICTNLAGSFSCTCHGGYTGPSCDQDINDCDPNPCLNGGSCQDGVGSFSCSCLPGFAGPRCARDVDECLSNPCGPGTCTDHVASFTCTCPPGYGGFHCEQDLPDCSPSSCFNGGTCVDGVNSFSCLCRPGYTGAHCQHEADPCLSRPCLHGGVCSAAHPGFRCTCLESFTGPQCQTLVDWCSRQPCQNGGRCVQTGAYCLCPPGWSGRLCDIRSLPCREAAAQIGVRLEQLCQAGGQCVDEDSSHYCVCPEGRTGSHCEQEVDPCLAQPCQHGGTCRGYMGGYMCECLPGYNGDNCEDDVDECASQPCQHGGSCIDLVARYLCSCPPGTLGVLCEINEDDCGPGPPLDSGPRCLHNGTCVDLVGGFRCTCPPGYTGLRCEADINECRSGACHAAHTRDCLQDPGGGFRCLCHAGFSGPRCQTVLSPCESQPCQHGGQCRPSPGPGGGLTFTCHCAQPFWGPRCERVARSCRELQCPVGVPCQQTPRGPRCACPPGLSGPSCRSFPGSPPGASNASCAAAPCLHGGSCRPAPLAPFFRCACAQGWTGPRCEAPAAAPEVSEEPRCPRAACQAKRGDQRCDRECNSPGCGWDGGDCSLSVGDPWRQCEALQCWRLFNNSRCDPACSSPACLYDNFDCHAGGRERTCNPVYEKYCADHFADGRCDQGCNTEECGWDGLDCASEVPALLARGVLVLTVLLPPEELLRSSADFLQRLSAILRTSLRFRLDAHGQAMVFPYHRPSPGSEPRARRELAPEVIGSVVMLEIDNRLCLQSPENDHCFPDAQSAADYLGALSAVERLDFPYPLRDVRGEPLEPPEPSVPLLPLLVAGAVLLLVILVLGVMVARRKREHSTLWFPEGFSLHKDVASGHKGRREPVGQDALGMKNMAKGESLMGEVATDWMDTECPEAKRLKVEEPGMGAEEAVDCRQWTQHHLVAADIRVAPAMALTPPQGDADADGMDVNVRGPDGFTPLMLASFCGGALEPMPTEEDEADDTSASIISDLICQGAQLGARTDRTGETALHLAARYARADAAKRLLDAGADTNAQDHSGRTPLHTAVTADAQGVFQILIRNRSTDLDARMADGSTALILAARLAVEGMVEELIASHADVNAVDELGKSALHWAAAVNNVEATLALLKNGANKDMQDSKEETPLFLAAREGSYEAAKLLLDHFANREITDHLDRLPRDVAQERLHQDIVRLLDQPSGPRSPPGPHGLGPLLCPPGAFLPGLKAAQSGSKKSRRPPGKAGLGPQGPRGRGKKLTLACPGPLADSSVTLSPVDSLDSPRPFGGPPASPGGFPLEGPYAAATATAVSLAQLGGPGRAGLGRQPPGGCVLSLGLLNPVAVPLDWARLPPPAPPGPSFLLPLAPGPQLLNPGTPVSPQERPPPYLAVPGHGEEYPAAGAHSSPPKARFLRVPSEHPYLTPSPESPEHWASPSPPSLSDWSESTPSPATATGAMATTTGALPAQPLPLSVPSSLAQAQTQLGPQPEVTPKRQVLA
Sequence of Neurogenic locus notch homolog protein 2 (Homo sapiens) (Q04721 whole entry, looked up, canonical isoform): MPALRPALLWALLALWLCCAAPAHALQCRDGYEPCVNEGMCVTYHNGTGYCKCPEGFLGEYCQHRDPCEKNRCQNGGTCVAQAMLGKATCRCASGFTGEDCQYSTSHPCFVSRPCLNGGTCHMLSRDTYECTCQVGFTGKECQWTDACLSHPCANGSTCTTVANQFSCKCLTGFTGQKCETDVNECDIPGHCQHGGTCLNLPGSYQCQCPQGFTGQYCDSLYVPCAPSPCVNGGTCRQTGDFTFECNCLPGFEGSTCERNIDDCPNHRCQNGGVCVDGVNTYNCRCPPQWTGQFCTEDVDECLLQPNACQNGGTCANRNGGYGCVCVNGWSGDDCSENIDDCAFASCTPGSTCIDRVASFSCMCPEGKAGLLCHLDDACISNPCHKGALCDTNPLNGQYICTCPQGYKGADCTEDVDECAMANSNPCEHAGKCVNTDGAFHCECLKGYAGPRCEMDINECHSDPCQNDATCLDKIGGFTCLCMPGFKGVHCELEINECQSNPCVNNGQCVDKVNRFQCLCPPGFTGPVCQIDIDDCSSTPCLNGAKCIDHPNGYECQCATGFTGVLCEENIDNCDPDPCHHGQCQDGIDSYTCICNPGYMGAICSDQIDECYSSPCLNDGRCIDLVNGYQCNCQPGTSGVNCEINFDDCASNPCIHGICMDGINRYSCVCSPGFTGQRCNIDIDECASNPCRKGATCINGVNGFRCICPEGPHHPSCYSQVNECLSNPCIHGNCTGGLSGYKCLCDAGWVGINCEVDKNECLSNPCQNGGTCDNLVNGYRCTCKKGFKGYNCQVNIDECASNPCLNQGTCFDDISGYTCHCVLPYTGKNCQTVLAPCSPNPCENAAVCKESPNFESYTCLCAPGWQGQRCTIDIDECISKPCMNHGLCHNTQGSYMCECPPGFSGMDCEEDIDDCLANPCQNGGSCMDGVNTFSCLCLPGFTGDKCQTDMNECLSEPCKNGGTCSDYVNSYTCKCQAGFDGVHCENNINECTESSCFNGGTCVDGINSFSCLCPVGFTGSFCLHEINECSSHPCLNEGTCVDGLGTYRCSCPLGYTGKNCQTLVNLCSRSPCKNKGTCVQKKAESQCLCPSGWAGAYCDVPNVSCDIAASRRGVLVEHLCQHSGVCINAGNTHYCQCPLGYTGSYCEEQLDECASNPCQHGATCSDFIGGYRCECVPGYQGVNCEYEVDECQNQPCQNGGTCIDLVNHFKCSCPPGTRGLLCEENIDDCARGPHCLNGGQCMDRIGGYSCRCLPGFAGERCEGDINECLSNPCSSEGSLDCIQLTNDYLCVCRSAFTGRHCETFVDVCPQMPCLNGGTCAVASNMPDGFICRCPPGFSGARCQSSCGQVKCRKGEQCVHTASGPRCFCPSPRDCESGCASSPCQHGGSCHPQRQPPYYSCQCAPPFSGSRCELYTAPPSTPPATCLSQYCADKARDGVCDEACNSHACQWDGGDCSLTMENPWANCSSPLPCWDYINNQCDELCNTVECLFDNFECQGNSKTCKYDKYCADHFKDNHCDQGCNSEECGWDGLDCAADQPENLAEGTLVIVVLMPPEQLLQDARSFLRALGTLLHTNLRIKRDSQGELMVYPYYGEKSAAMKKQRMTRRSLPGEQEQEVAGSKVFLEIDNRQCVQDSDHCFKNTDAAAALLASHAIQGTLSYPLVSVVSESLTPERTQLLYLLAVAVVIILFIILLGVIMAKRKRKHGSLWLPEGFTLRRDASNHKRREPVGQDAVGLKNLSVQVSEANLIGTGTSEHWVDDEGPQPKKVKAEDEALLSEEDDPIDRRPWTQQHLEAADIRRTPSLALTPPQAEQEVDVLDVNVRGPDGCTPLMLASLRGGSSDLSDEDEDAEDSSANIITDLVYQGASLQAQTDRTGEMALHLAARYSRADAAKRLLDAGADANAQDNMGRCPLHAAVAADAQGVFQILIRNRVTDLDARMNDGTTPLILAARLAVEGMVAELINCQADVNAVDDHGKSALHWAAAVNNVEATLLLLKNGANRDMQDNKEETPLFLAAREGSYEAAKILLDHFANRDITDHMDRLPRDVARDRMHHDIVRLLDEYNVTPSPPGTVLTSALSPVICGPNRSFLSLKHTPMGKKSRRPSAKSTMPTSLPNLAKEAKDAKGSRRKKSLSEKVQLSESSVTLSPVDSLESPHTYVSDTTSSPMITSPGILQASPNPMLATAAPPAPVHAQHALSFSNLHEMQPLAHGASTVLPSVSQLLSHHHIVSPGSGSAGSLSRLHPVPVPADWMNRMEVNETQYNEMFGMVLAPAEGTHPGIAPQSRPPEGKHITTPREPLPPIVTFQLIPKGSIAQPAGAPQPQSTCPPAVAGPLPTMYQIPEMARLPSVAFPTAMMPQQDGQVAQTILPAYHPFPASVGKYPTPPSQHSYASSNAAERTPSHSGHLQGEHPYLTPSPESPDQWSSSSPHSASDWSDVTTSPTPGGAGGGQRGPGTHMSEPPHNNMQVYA

With `O=C1O[C@H](c2ccccc2)[C@H](c2ccccc2)N2[C@H]1[C@@H](C(=O)Nc1nc3ccccc3s1)[C@]1(C(=O)Nc3ccc(C#CC4(O)CCCCCC4)cc31)[C@H]2c1ccc(O)cc1`, the composite z-score in experiment [1] was -0.299; in experiment [2], -0.0427; in experiment [3] it was -0.0407; in [4], 0.443; in experiment [5], 1.34; in experiment [6] it was 1.8. Besides, the composite z-score came to 1.14 in [7]; 0.668 in [9]; 0.0623 in experiment [10]; 1.54 in [11]; 3.08 in [15]; 0.11 in experiment [17]. Also, the composite z-score is 1.59 in [18], 1.09 in experiment [19] and -0.0214 in [20]. For the same compound, the z-score in [8] was 0.36 (inactive); in experiment [12] it was -0.0416 (inactive); in [13], -0.265 (inactive); in [14] it was 0.439 (inactive); in experiment [16], -0.616 (inactive).
In the case of `COCCOC(=O)N1C(=O)[C@@]2(c3ccccc31)[C@H](C(=O)N1CCc3cc(OC)c(OC)cc3C1)[C@H]1C(=O)O[C@H](c3ccccc3)[C@H](c3ccccc3)N1[C@@H]2c1ccccc1OCCO`, the composite z-score was 0.221 in experiment [1]; 0.409 in experiment [2]; -0.0009 in experiment [3]; 0.66 in experiment [4]; 0.809 in experiment [5]; 0.607 in [6]. The composite z-score in [7] was 1.04; in [9], 0.481; in [10], 0.251; in [11], 1.48; in experiment [15] it was 2.14; in experiment [17], 0.0261. Also, the composite z-score in experiment [18] is 1.03; in experiment [19], 1.07; in experiment [20], -0.0717. For the same compound, the z-score in experiment [8] was -0.381 (inactive); in experiment [12] it was 0.384 (inactive); in experiment [13], -0.0822 (inactive); in experiment [14] it was 5.51 (inactive); in [16], 2.8 (inactive).
Regarding `CC(C)N1CC=CC23O[C@@H]4/C=C\CCCOC(=O)C4[C@H]2C(=O)N(CCCCCO)[C@@H]3C1=O` (stereo not given in full), the composite z-score is 0.378 in experiment [1]; 2.29 in experiment [2]; -0.226 in experiment [3]; -1.52 in [4]; -2.17 in experiment [5]; 1.16 in [6]. Besides, the composite z-score was 0.665 in [7]; -0.729 in experiment [9]; 0.0176 in [10]; -2.15 in experiment [11]; -0.467 in experiment [15]; -0.208 in experiment [17]. Moreover, the composite z-score is -1.65 in experiment [18], -1.89 in [19] and -0.364 in [20]. In addition, the z-score is 0.561 (inactive) in experiment [8]; -0.927 (inactive) in experiment [12]; -1.16 (inactive) in experiment [13]; -0.693 (inactive) in experiment [14]; 1.67 (inactive) in experiment [16].
On to `CO[C@H]1COC(=O)[C@@H](C)NC(=O)CC=C[C@@H](C)[C@H](OC)COC(=O)CC=C[C@@H]1C`, for which the composite z-score in [1] was -0.691; in experiment [2], 1.95; in [3], -0.229; in experiment [4] it was -0.895; in experiment [5], -1.41; in [6], -0.615. The composite z-score in experiment [7] is 0.479; in experiment [9], -0.0849; in [10], 0.0596; in experiment [11] it was 1.55; in experiment [15], -0.619; in experiment [17] it was -0.28. Besides, the composite z-score in experiment [18] was 1.52; in experiment [19] it was 0.134; in [20], -0.299. Also, the z-score in [8] was -1.32 (inactive); in experiment [12], -1.66 (inactive); in [13], -2.03 (inactive); in [14], -1.67 (inactive); in [16], 1.25 (inactive).
With `O=C1O[C@@H](c2ccccc2)[C@@H](c2ccccc2)N2[C@@H](c3ccccc3OCCO)[C@]3(C(=O)Nc4ccc(C#CC5=CCCCC5)cc43)[C@@H](C(=O)O)[C@H]12`, the composite z-score in [1] was 0.294; in experiment [2], 0.416; in [3] it was 0.0248; in experiment [4], 0.627; in experiment [5] it was 1.44; in experiment [6], 0.391. The composite z-score in [7] was 1.1; in [9], 0.415; in experiment [10], -0.226; in experiment [11] it was 1.34; in experiment [15] it was 1.83; in experiment [17], 0.0748. Moreover, the composite z-score in experiment [18] is 0.269; in experiment [19] it was 1.05; in experiment [20], -0.0321. Besides, the z-score is -1.6 (inactive) in experiment [8]; 2.48 (inactive) in experiment [12]; -0.608 (inactive) in experiment [13]; 0.341 (inactive) in [14]; 2.04 (inactive) in experiment [16].
